High-throughput results (PubChem BioAssay)
Only some compounds are listed: those with a hit (about 9.2% of all), similar ones and a draw of the others.
NPC1 prom act: activators of NPC1 promoter; Huh7 NPC1 promoter luciferase reporter, 24 h; Potency, µM (highest dose often 9.22 µM), without a hit: top-dose activation, usual class: activators; actives 2.4% (n = 320,000); AID 485313; further: % of control where 0% means no effect; nearly all actives have a fitted effect of over 60% in size
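Stably transfected Huh7 (NPC1 promoter→luciferase), 1500 cells/well in Opti-MEM + 10% FBS, 2 h settle, then compound 24 h at 37 °C. Luminescence after 10 min with Amplite reagent.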
ELG1 repair inh: blocks ELG1-dependent DNA repair in HEK293T cells | Potency, µM (titrated, usually from 46.1 µM), inactives show top-dose activity change, negative = inhibition, usual class: inhibitors | HEK293T ELG1-luciferase reporter, luminescence, 16 h; DNA damage induced by 5-fluorouridine | AID 504467 | actives 2.3% (n = 330,000); further: on the % scale 0 is the no-effect control and ±100 the full control effect; nearly all actives have a fitted effect of over 55% in size
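Luminescence from the luciferase reporter, measured 30 min after ONE-Glo reagent at room temperature, was the read-out. Beforehand, 2,000 cells per well were exposed for 16 hr at 37 °C to 5-fluorouridine together with compound or vehicle.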
Rab9 prom act: activates the Rab9 promoter; actives 2.8% (n = 320,000); Potency, µM (titrated, usually from 9.22 µM), for inactives: at the highest dose activation, negative = inhibition, hits mostly activators; Huh7 Rab9 promoter-luciferase reporter, luminescence, 24 h; further: % of control where 0% means no effect; nearly all actives have a fitted effect of over 60% in size
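Luciferase signal after 10 min detection reagent at ambient indicates Rab9 promoter upregulation; stably transfected Huh7 cells were treated 24 h with compound in DMSO at 37 °C, 5% CO2.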
FLuc modulator: inhibits or activates purified firefly luciferase, miR-21 counter-screen; purified FLuc, Km substrates, luminescence inhibition; actives 6.9% (n = 360,000); Potency, µM (series often up to 57.5 µM), for inactives: at the top dose activity change, negative = inhibition, most hits filed as inhibitors; AID 588342; P08659;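 further: plate controls were vehicle for no effect and reference inhibitor for full effect; nearly all actives have a fitted effect of over 55% in size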
Target sequence (P08659 whole entry, looked up): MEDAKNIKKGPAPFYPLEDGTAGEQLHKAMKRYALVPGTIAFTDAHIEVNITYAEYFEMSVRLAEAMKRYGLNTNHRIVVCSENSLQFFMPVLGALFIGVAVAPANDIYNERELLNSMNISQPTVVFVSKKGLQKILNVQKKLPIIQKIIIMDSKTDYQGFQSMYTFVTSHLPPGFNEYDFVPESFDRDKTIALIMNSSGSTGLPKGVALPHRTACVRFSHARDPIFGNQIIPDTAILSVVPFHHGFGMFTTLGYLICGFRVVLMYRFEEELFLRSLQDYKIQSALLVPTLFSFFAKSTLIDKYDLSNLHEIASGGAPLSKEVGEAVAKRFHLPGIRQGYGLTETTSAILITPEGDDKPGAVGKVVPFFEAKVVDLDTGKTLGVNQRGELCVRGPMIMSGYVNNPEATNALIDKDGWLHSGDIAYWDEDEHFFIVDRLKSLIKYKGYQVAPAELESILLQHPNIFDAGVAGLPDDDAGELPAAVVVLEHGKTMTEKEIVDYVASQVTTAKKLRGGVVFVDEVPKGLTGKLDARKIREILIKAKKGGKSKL
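Purified P. pyralis luciferase (10nM final) with 10uM D-luciferin and 10uM ATP (Km levels) in 50mM Tris acetate pH 7.5, 10mM Mg acetate, 0.01% Tween-20, 0.05% BSA; qHTS 6-point titration, ~60 µM downward; luminescence read.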
SMN2 splice up: enhancers of SMN2 splice variant expression. actives 2.8% (n = 210,000). AID 1458. Potency, µM (highest dose often 46.1 µM), inactives show at the top dose activity change, positive = activation, actives largely listed as activators. HEK293 SMN2-luciferase splicing reporter, luminescence, 30-36 h; further: % of control where 0% means no effect; nearly all actives have a fitted effect of over 55% in size
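qHTS luciferase splicing reporter: luminescence rises when SMN2 exon 7 is included in transfected HEK293 cells. Compound exposure lasted 30-36 h at 37C, with 4.5 mM final sodium butyrate as control, followed by a ONE-Glo read.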
ELG1 genotoxic: induces genotoxicity in HEK293T cells with luciferase-tagged ELG1; actives 1.3% (n = 330,000); Potency, µM (titrated, usually from 46 µM), inactives show top-dose activity change, positive = activation, actives largely listed as activators; HEK293T ELG1-luciferase reporter, luminescence, 16 h; AID 504466; further: % of control where 0% means no effect; nearly all actives have a fitted effect of over 60% in size
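Genotoxic stress is detected as increased luminescence from luciferase-tagged ELG1 in HEK293T cells, measured with ONE-Glo after a 16 hr treatment at 37 °C.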
* = called active by the depositor; ? = inconclusive; / = no result shown; [ ] = another dose, or the depositor's remark. The call rests on the fitted dose curve; in most records, active means well fitted curve in the direction sought with a large enough effect; inconclusive means small, poorly fitted or top-dose-only effect, or another doubt; inactive means no such curve, though single readings can be large; an effect the other way counts as inactive or inconclusive. Potency means the concentration at half of the fitted maximal effect.

SMILES	NPC1 prom act	ELG1 repair inh	Rab9 prom act	FLuc modulator	SMN2 splice up	ELG1 genotoxic
CC(C)(C)c1csc(NC(=O)C2=COCCO2)n1	3.16µM*	?	2.51µM*	9.53µM*	/	?
CCOc1ccc2nc(SC3CC(=O)N(c4ccc(OC)cc4)C3=O)sc2c1 (stereo not given)	18.8%	?	?	?	20.6%	9.0%
Cc1cc(N2CCCC2)ccc1NC(=O)CN1C(=O)NC2(CCCCC2)C1=O	0.6%	-2.7%	-2.6%	-1.5%	/	-2.4%
COc1cccc(/C=N/NC(=O)CCn2c3ccccc3c3ccccc32)c1	0.0%	-2.9%	-2.2%	-1.4%	2.2%	1.3%
COc1ccc(-c2csc(N3C(=O)CNC3=S)n2)cc1	0.562µM*	?	0.501µM*	0.849µM*	1.26µM*	3.26µM*
COc1ccccc1NC(=O)c1ccc2c(=O)n3c(nc2c1)CCC3	21.4%	?	8.1%	-22.2%	/	-1.1%
COc1ccccc1NC(=O)c1ccc(NC(=O)CN2C(=O)CN(C)C2=O)cc1	-3.4%	-1.2%	-1.6%	0.8%	13.3%	0.2%
Brc1ccc(-c2csc(-c3c[nH]c4ccccc34)n2)cc1	?	?	9.3%	21.3µM*	?	10.2%
COc1cc(O)c2c(=O)c(O)c(-c3ccc(O)c(O)c3)oc2c1	/	/	/	/	-3.0%	/
CCCc1ccc(C(=O)Cn2nc(C(=O)O)c3ccccc3c2=O)cc1	-1.3%	1.8%	-0.1%	?	-4.4%	-0.1%
Cc1ccc2c(cnn2C(=O)CCCC(=O)NCc2ccc(F)cc2)c1	6.8%	25.0%	28.6%	13.5µM*	/	-7.9%
COc1ccc(CNC(=O)C(c2ccc(C)cc2)N(Cc2cccs2)C(=O)c2ccc3c(c2)OCCO3)cc1 (stereo not given)	3.9%	?	8.9%	0.9%	-28.9%	-3.1%
CCOC(=O)c1nc(Nc2cccc(C)c2)c2ccccc2n1	-3.9%	16.4µM*	1.9%	0.5%	-19.7%	-6.4%
Cc1cc2cc(CNC(=O)Nc3ccccc3)ccc2[nH]1	?	?	?	19µM*	?	?
COc1cccc(NC(=O)CN(C)C(=O)CCCc2nc3ccccc3c(=O)[nH]2)c1	-5.2%	8.9%	-4.8%	-1.0%	/	-0.2%
CCOc1ccc(N2C(=O)CC(NCC#N)C2=O)cc1 (stereo not given)	-10.8%	5.9%	3.1%	-12.2%	/	-0.4%
CC(C)C1N=C(c2ccc3c(c2)OCO3)CC(c2ccccc2O)N1 (stereo not given)	?	?	?	10.7µM*	-1.0%	17.9%
CC(=O)n1cc(/C=N/NC(N)=S)c2ccccc21	-0.3%	19.3%	-0.9%	-0.4%	?	18.1%
Cc1ccccc1-c1nc(-c2ccc(Br)o2)no1	1.78µM*	?	2.24µM*	3.38µM*	/	?
CCOCCCn1c(=NC(=O)c2cccs2)c(C#N)cc2c(=O)n3ccccc3nc21	1.4%	-18.8%	-7.0%	-0.3%	/	-0.9%
CCOc1ccc(OCC(=O)NCCS(=O)(=O)N2CCN(c3ccc(OC)cc3)CC2)cc1	/	/	/	2.0%	/	/
CCOCCCNC(=O)c1cc2c(-c3ccc(Cl)cc3)nn(C)c2s1	-12.6%	20.6µM*	-18.0%	-1.6%	-9.5%	-15.3%
Cc1cc(C)n2nc(-c3cccc(Br)c3)cc2n1	?	?	?	8.49µM*	/	?
Cc1cc(OCc2cc(C(=O)N(C)Cc3ccccn3)no2)cc(C)c1Cl	3.98µM*	?	3.98µM*	12µM*	/	?
Cc1ccccc1NC(=O)Cn1nc(C(=O)O)c2ccccc2c1=O	-3.7%	2.3%	-2.1%	-0.9%	/	0.8%
SMILES	NPC1 prom act	ELG1 repair inh	Rab9 prom act	FLuc modulator	SMN2 splice up	ELG1 genotoxic
COc1ccc(/C=C/C(=O)c2ccccn2)cc1	3.98µM*	?	0.891µM*	0.379µM*	7.6%	?
C/C(=N\Nc1nc(-c2cc(C)ccc2C)cs1)c1cc2c(ccc3ccccc32)oc1=O	-5.3%	0.7%	-1.7%	-1.1%	-26.8%	-7.0%
Cc1cc(NC(=O)c2ccccc2F)cc(C)c1OCC(=O)N1CCOCC1	-0.7%	?	12.8%	9.53µM*	/	6.7%
Cn1cc(/C=N/NC(=O)c2ccccc2O)c2ccccc21	?	?	26.3%	4.78µM*	/	9.3%
COc1ccccc1-c1cc(C(=O)N2CCc3ccccc3C2)c2ccccc2n1	-4.6%	13µM*	0.3%	-0.3%	-24.2%	-6.4%
CCOc1ccc(NC(=O)CCNC(=O)Cn2cnc3ccccc3c2=O)cc1	-1.9%	5.7%	14.2%	0.9%	/	0.9%
COc1cccc(-c2ccc(SCc3ccccn3)nn2)c1	3.55µM*	?	2.82µM*	10.7µM*	11.2µM*	?
C[C@@]12CC(=O)C3=C(CCCC3=O)N1CCc1ccccc12	/	/	/	/	-18.8%	/
O=C(Nc1ccc(NC(=O)C2CC2)nc1)c1ccco1	?	?	?	?	16.6%	?
O=C1C(Cl)=C(NS(=O)(=O)c2ccc([N+](=O)[O-])cc2)C(=O)c2ccccc21	-0.2%	18.3µM*	-2.8%	26.9µM*	/	-16.9%
O=C(CC(Nc1ccc(Cl)cc1Cl)C(=O)O)c1ccccc1 (stereo not given)	5.8%	?	10.1%	2.69µM*	/	6.51µM*
CCOc1ccc(-n2nc3ccc(NC(=O)Cc4ccccc4)cc3n2)cc1	/	/	/	3.5%	-6.5%	/
CCc1ccc(CNc2ccc3c(c2)ncn3C(C)(C)C)cc1	3.16µM*	?	3.98µM*	6.01µM*	15.8µM*	?
CC(=O)Oc1ccccc1-c1nc(/C=C/c2ccccc2)no1	2.82µM*	?	?	10.7µM*	/	9.2µM*
COc1ccc2nc3ccccc3nc2c1	3.98µM*	?	2.82µM*	16.9µM*	11.2µM*	11.2%
O=C(c1ccc(OC(F)(F)F)cc1)c1ncc[nH]1	?	?	3.55µM*	?	/	?
O=C(/C=C\c1cn(-c2ccccc2)nc1-c1ccccc1)Nc1nccs1	10.9%	-5.4%	-0.7%	?	2.3%	9.5%
C/C(CC(=O)Nc1ccc(N(C)C)cc1)=N\NC(=O)c1ccccn1	16.0%	?	4.5%	?	-6.1%	?
O=C(Nc1ccc2ncccc2c1)c1ccccc1	-3.4%	-3.7%	2.4%	-4.6%	/	1.6%
O=C(NNc1nc2c(F)cccc2s1)c1cc(=O)c2ccccc2o1	?	?	?	5.36µM*	/	?
CN(C)S(=O)(=O)c1ccc(C(=O)Nc2ccc(OCC(=O)N3CCOCC3)cc2)cc1	1.5%	14.4%	9.0%	15.1µM*	-0.2%	3.6%
CCCc1nc2oc3c(NCC4CCCO4)ncnc3c2c2c1COC(C)(C)C2 (stereo not given)	-2.1%	-15.5%	-0.5%	8.3%	-13.5%	2.4%
